Screening results: PubChem, several laboratories
Insulin prom inh = inhibitors of insulin promoter-driven GFP, primary screen, imaging, TRM-6 cells (human fetal islet line), eGFP reporter, cell count; reporter expression induced with tamoxifen; inhibition, % at 2 µM; actives 0.9% (n = 130,000);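 active = inhibition above the mean plus 3 SD, with well images judged a real hit on visual review, cut at about 60% in these data, passing the limit was not always enough; inconclusive = inhibition over the cutoff but images rejected on review; inactive = inhibition not above the cutoff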
Insulin prom up = insulin promoter activators in MIN6 cells, imaging, high-content screening, mouse beta cells | AID 1625, 2009 | z-score at 5 µM | MIN6 insulin promoter-GFP reporter; active compounds read high | actives 0.3% (n = 190,000);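 active = z-score above 3 at 5 µM with at least 500 cells counted in the well; inconclusive = wells under 500 cells, flagged as cytotoxic or low count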
bCat KO growth = primary screen for growth suppressors in beta-catenin knockout HCT116 cells (colon tumor, human) | viability, % at 10 µM | AID 818, 2007 | HCT116 beta-catenin knockout viability, CellTiter-Glo, 60 h; active compounds read low | actives 1.5% (n = 140,000);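 active = viability at or under a set limit, the compound median less 4 SD, cut at about 6% in these data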;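 also: 0% = Hyamine 1622 control at 20 µM and 100% = untreated cell control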
Autophagy mod = autophagy modulators in MEF cells, primary screen, imaging, high-content, MEF GFP-LC3; actives 0.98% (n = 190,000); MEF GFP-LC3 puncta imaging; test concentration mostly 10 µM; calls only at 10 µM (by protocol);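 active = percentage of spot-positive cells more than 3 SD above its plate mean, without a fluorescence outlier flag or 80% toxicity; inconclusive = no clear call, values can overlap the other calls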;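 also: spot-positive cell cutoff set from DMSO-treated cells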
Lmaj promast = Leishmania major promastigote growth inhibition, primary screen; Leishmania major promastigotes, resazurin fluorescence viability; inhibition, % at 10 µM; actives 9% (n = 200,000); in the data active = inhibition above about 50%;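 also: promastigotes grown with compound for 44 hours at 28 °C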
HCT116 PTEN-null = growth suppression of PTEN-null HCT116, primary screen, cell-based, CellTiter-Glo; HCT116 PTEN-null viability, 60 h; active compounds read low; viability, % at 10 µM; actives 1.2% (n = 140,000); AID 827, 2007;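 active = viability at or below a set limit, 4 SD under the median of all tested compounds, cut at about 3.7% in these data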;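 also: PTEN knockout HCT116 line with beta catenin targeted HCT116 as companion control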
* hit, by the source's call; i = inactive; u = inconclusive; x = no result given; + = active, no number. Rows were chosen to be rich in hits. Some 9.6% of all compounds tested hit in one or more screens of this group.

SMILES	Insulin prom inh	Insulin prom up	bCat KO growth	Autophagy mod	Lmaj promast	HCT116 PTEN-null
O=C1c2ccccc2NC(c2ccc(-c3ccc(Br)cc3)o2)N1O (centres undefined)	-11	-0.03	4.5*	i	99*	3.4*
Cn1c(NCc2ccco2)nc2c1c(=O)n(Cc1ccc(Cl)cc1)c(=O)n2C	3	0.4	80	i	-6	66
CCOC(=O)C(c1ccccc1)C(Nc1ccc(F)cc1)c1ccccn1 (centres undefined)	x	-0.47	x	x	x	x
NC(=O)C1=C[C@H](c2ccccc2)C[C@H](OCc2ccc(CO)cc2)O1	x	1.4	x	i	-3	x
O=C(c1nc2ncccn2n1)N1CCN(c2ccccc2)CC1	-23	-0.78	92	i	90*	98
CN1CCN(C(=O)c2cnn(-c3ccccc3)c2NC(=O)c2cccs2)CC1	x	x	87	i	-7	100
CN1CCc2c(sc3c2C(=O)NC(c2ccco2)N3)C1 (centres undefined)	0	1.4	92	i	3	93
C/C(=C/C#N)Nc1ccc(C)cc1	x	-0.82	x	i	1	x
COc1ccc(OC)c(NC(=O)c2cccc(S(=O)(=O)N(Cc3ccccc3)c3ccccc3OC)c2)c1	-27	-1.2	84	i	96*	78
C=CCNCCCOc1ccc(C)cc1Br	-2	1.4	91	i	94*	93
COC(=O)CN1C(=O)N/C(=C/c2ccc(C)o2)C1=O	x	-0.2	x	i	-4	x
Brc1ccc(COn2ccnc2)cc1	x	0.34	x	i	4	x
COc1ccc2cc3cc(C(=O)NCCc4ccc(OC)c(OC)c4)oc3nc2c1	-9	1.3	55	i	29	50
c1ccc2c(c1)OCC(c1csc3ncnc(N4CCOCC4)c13)O2 (centres undefined)	21	-0.08	78	i	1	62
CCOC(=O)c1oc2nc3c(cc2c1N)COC(C)(C)C3	x	x	95	+	-2	119
CN1CCN(c2ccc(NC(=O)c3ccc(-c4ccc(Br)cc4)o3)cc2)CC1	26	1	x	+	99*	x
S=C(Nc1ccccc1)NC1CCN(Cc2ccccc2)CC1	x	-0.16	x	i	91*	x
CCOC(=O)C1=C(N)OC(CCl)=C(C#N)C1c1ccsc1 (centres undefined)	0	0.91	83	i	57*	90
COc1cccc(/C=N/Nc2nc(Nc3ccccc3)nc(-n3nc(C)cc3C)n2)c1O	-30	u	2.8*	i	100*	2.0*
CCOc1ccc(NC(=O)CCN2CCN(S(=O)(=O)c3ccc(OC)cc3)CC2)cc1	-8	-0.01	83	i	-6	88
COc1cc(C(=O)Oc2c(CN3CCOCC3)cc(Cl)c3cccnc23)cc(OC)c1OC	x	-0.56	2.4*	i	100*	1.5*
CN(CCCC(=O)Nc1ccncc1)S(=O)(=O)c1ccc(Cl)cc1	-16	u	38	i	86*	45
Cc1c2c(n3c(nc4ccccc43)c1C#N)N(c1ccccc1)CC2	-25	0.24	96	+	53*	92
CCN(CC)C(=O)/C(=C\c1ccc2c(c1)OCO2)NC(=O)c1ccc(Br)cc1	-7	-1.7	89	i	0	93
CC(=O)Nc1cccc(OCC(O)Cn2cnc3ccccc32)c1 (centres undefined)	-9	1.5	92	i	10	100
SMILES	Insulin prom inh	Insulin prom up	bCat KO growth	Autophagy mod	Lmaj promast	HCT116 PTEN-null
O=C(CN1C(=O)NC(Cc2c[nH]c3ccccc23)C1=O)Nc1cccc(S(=O)(=O)N2CCOCC2)c1 (centres undefined)	x	0.44	x	x	x	x
CCN1CCN(c2cc(-c3ccccc3)nc3cc(-c4cccc(F)c4)nn23)CC1	67	u	1.2*	i	68*	1.4*
COc1ccc(CCNC(=S)NC2CCN(Cc3ccccc3)CC2)cc1	19	-0.61	x	i	74*	x
Cn1c(SCC2CCCO2)nnc1-c1ccncc1 (centres undefined)	x	0.18	101	i	-7	107
O=C1NC(c2ccco2)Nc2sc3c(c21)CCN(Cc1ccccc1)C3 (centres undefined)	x	0.31	92	i	1	92
CCOC(=O)C1C(=O)C=C(C)C(C(=O)OCC)C1c1ccc(OC)cc1 (centres undefined)	x	0.01	90	i	-5	75
COc1cnc(-c2ccccn2)nc1Sc1ccccc1Cl	x	x	10	i	101*	13
CCOc1c(Cl)cc(CNCC(O)c2ccccc2)cc1OC (centres undefined)	-22	0.07	x	+	26	x
O=C1CCC/C1=c1\s/c(=C\c2cccnc2)c(=O)n1-c1ccccc1	21	0.07	90	i	55*	79
O=C(O)CC(NC(=O)c1sc2ccccc2c1Cl)c1ccc(OC2CCCC2)cc1 (centres undefined)	64	1.2	x	i	-9	x
CCc1ccc(NC(=S)NC2CCN(Cc3ccccc3)CC2)cc1	-118	x	43	i	96*	45
CCCCN1C(=O)C2(NNc3ccccc3O2)c2ccccc21 (centres undefined)	-170	x	88	i	96*	104
CC(C)C1OC2(C)OC(=N)C1(C#N)C(C#N)(C#N)C2c1ccccc1 (centres undefined)	x	-0.91	81	i	12	73
CN1CCN(CCOc2cccc(Cl)c2)CC1	21	-0.1	102	i	10	96
Cc1ccc(CNC(=O)c2ccc(OCC3CCCO3)cc2)cc1 (centres undefined)	19	-0.09	104	i	68*	102
COc1ccc(NS(=O)(=O)c2ccc(N3CCOCC3)c(NC(=O)c3ccc(OC)cc3)c2)cc1	-69	-0.28	80	i	82*	78
O=C(NCCCN1CCOCC1)c1sc2cc([N+](=O)[O-])ccc2c1Cl	x	-0.15	x	i	86*	x
c1ccc(C(c2ccccc2)c2noc(CN3CCN(C4CCCC4)CC3)n2)cc1	x	0.02	x	i	84*	x
C=CCNc1nc(S(=O)Cc2ccc(C)cc2)nc2c1CCCC2 (centres undefined)	73*	-0.71	x	i	24	x
O=C(NNC(=O)c1cccnc1)Nc1ccc(Cl)c(Cl)c1	16	x	100	i	-3	81
Cn1c(=O)n(C)c2cc([N+](=O)[O-])c(N3CCN(C(=O)c4ccccc4)CC3)cc21	10	u	68	i	6	78
COc1cccc(CC2(CO)CCCN(C/C=C/c3ccccc3OC)C2)c1 (centres undefined)	x	-0.59	x	i	41	x
CC(C(=O)c1ccc(-c2ccccc2)cc1)[n+]1ccccc1 (centres undefined)	x	-2	24	i	34	25
C/C=C(/C)C(=O)O[C@@H]1c2c(ccc3ccc(=O)oc23)O[C@@H]1C(C)(C)OC(=O)/C(C)=C\C	-5	-1.3	58	i	30	66
COc1ccc(O)c(C(=O)CC(=O)c2ccccc2C)c1	x	-0.05	x	i	92*	x
